# Source: PubChem BioAssay (NCI)
# This is part of a sample that, as a whole, favours compounds with a hit. Of some 83,000 tested, about 20% had one in any assay.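 How to read the values: 0–100, growth inhibition (40 = 60% inhibited); 0, no net growth; -100 to 0, cell death (-40 = 40% of starting cells died; -100 = all dead).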 A number with no mark means an inactive call. The source made the active and inactive calls. Rule for the calls: active = growth percent below 10; inactive = the rest.
# Test system: MDA-MB-468 breast
# Assay: NCI-60 one-dose screen, 48 h (100 = growth as untreated, 0 = no growth, -100 = all killed)
# Settings: 10 µM unless noted
row,Compound,growth
1,COc1ccc2occ(C3=C(c4c[nH]c5ccccc45)C(=O)N(O)C3=O)c2c1,95.1%
2,COC(=O)c1ccc(NC2=C(Cl)C(=O)C(C)=C(C)C2=O)cc1,-45.9% (active)
3,COc1ccc(C2CC(=O)Oc3c(OC)c4c(c(OC)c32)OCO4)cc1 (stereo not given),96.9%
4,C#Cc1nc(C2=C(C)C(O)CC2)cs1 (stereo not given),-91.7% (active)
5,C#C[C@]1(O)CC[C@H]2[C@@H]3CC=C4c5sc(NCc6ccccc6)nc5CC[C@]4(C)[C@H]3CC[C@@]21C,45.4%
6,CCOC(=O)C1(N)CCCCC1,105%
7,COc1ccc(COc2ccc(/C=C3/C(=O)Nc4cc(Cl)ccc43)cc2)cc1,93.4%
8,Cn1c([N+](=O)[O-])cnc1/C=C1\Oc2ccccc2C1=O,28.3%
9,CCOC(=O)c1ccncc1,89.1%
10,CCOC(=O)CC1CSC(N/N=C/c2ccc(O)cc2)=N1 (stereo not given),108%
11,CCOC(=O)c1ccc(NC2=CC(=O)C(C)=C(C)C2=O)cc1,13.8%
12,C#CCOc1ccc(/C=N/Nc2nc(-c3cc(Cl)ccc3Cl)cs2)cc1,25.9%
13,Cn1c2ccc(Cl)cc2c2nn(C(=O)c3ccccc3)c(=O)nc21,103%
14,C=C1CCC2C3(C)COC(C)(C)OC3CCC2(C)C1C/C=C1/C(=O)OCC1Oc1ccccc1OC (stereo not given),60.6%
15,N#Cc1cc2[nH]c3ccc(OC(F)(F)F)cc3c2oc1=O,95.2%
16,O=C(O)Cc1ccc2c(c1)Cc1cccnc1O2,97.1%
17,CCCCCCCCCCCCCCCCCC[n+]1ccc2c(C)c3c(c(C)c2c1)c1cc(O)ccc1n3CC,-18.3% (active)
18,COc1ccc(C2[C@@H](Cl)C(=O)N2c2cc(OC)c(OC)c(OC)c2)cc1Cl (stereo not given in full),2.32% (active)
19,c1ccc(CNc2nc(Nc3ccc(-c4nc5ccccc5[nH]4)cc3)c3cn[nH]c3n2)cc1,-22% (active)
20,O=C(O)/C=C\C(=O)N1C/C(=C\c2ccccc2Cl)C(=O)/C(=C/c2ccccc2Cl)C1,-75.2% (active)

row,Compound,growth
1,CNCc1cccc2c1OCCOCCOCCN(C)S(=O)(=O)c1ccc(cc1)-c1cnc(N)c(n1)C(=O)N2,68.5%
2,COc1cc(-c2cc(-c3ccc(N(C)C)cc3)nc(N3CCC(O)CC3)c2C#N)cc(OC)c1OC,-21.2% (active)
3,COc1ccc(NC(=O)CSc2nc3ccccc3c(=O)n2-c2ccccc2C(F)(F)F)c(OC)c1OC,93.2%
4,O=C(Nc1ccc(S(=O)(=O)NC2CCCCCC2)cc1)C(c1ccccc1)S(=O)(=O)c1ccc(F)cc1 (stereo not given),-14.5% (active)
5,CCCC(O)Cn1ncc(C(=O)OCC)c1NC(=O)NCc1cccc(F)c1 (stereo not given),97.3%
6,CN(C)c1ccc(N2Cc3ccccc3OC3=C2C(=O)c2c(O)ccc(O)c2C3=O)cn1,-59.4% (active)
7,Brc1cc(-c2cc(-c3ccc4c(c3)OC=CO4)[nH]n2)cs1,30%
8,COc1cc(N2C(=O)[C@H](c3ccccc3)C2c2ccc(SC)cc2)cc(OC)c1OC (stereo not given in full),-9.99% (active)
9,CCCCOc1nc2ccccc2cc1C1CNC(=O)c2ccccc2N1 (stereo not given),-1.81% (active)
10,O=C(Nc1ccc(F)cc1)Nc1ccc(Cl)c([N+](=O)[O-])c1,-3.78% (active)
11,COc1ccc(/C(C)=C(\c2ccc(Cl)cc2)c2ccc(OCCN3CCCC3)cc2)cc1,57.8%
12,N=C(N)c1ccc(-c2ccc(-c3ccccc3)o2)o1,14.3%
13,CCCCCN(CCCCC)CC(O)c1c(Cl)ccc2ccccc12 (stereo not given),78.9%
14,Cc1ccc2c(n1)C(=O)C(Cl)=C(Nc1cccc(C)c1C)C2=O,-63.3% (active)
15,CN(C)C(=O)C1=NC(CO)C(=O)N(c2ccc(Cl)cc2)N1 (stereo not given),95.2%
16,O=C(CCCCCCN1CC(=O)N2[C@@H](C3CCCCC3)c3[nH]c4ccccc4c3C[C@H]2C1=O)NO,64.3%
17,CC(=O)OCc1cc(-c2nc3ccccc3[nH]c2=O)nn1-c1ccc(Cl)cc1,89.3%
18,CC(C)CCC[C@@H](C)[C@H]1CC[C@H]2[C@@H]3CC=C4N(c5ccccc5)C(=O)CC[C@]4(C)[C@H]3CC[C@]12C,96.4%
19,CCCCCCCCCCCCNC(=O)N[C@H](C(=O)N[C@H]1/C=C/OCCNC(=O)/C=C/[C@H](C(C)C)NC1=O)C(C)C,15.5%
20,CCCCCN(CCCCC)CCCCCCCCN1CCCc2ccccc21,99.9%
